# Assay outcomes from PubChem BioAssay.
# SKN-1 block – blocks SKN-1 activity in C. elegans | C. elegans VP596 Pgst-4::GFP/RFP ratio, acrylamide-induced, 24 h | inhibition, % at 21.8 µM | 360,000 tested, 0.49% active | AID 624304;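 active = interference check ratio from 0.5 to 1.5 plus GFP to RFP signal ratio inhibition reaching or exceeding a fixed threshold, cut at about 30% in these data, passing the limit was not always enough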
# Efflux pump inh – inhibitors of Candida antifungal efflux pumps expressed in yeast. inhibition, % at 10 µM. 330,000 tested, 0.44% active. S. cerevisiae Candida pump triplex, Nile Red efflux;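 active = plate passing quality check with inhibition over a set limit, or well fluorescence over plate mean plus 4 SD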;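 also: Nile Red retained in pooled yeast measured as flow cytometry median fluorescence; 0% = buffer negative control and 100% = Enniatin B positive control; higher means more Nile Red kept so more efflux inhibition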
# HGIII-sPLA2 inh – Blocks human group III sPLA2 activity. Q9NZ20. QFRET BODIPY PC-A2 liposome hydrolysis, fluorescence. inhibition, % at 12.2 µM. 370,000 tested, 0.56% active;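 active = inhibition above mean plus 3 SD of compounds lying within the high and low control bounds, cut at about 19% in these data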;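 also: 0% = median of test compound wells and 100% = no enzyme DMSO wells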
# Target sequence (Q9NZ20 whole entry, looked up): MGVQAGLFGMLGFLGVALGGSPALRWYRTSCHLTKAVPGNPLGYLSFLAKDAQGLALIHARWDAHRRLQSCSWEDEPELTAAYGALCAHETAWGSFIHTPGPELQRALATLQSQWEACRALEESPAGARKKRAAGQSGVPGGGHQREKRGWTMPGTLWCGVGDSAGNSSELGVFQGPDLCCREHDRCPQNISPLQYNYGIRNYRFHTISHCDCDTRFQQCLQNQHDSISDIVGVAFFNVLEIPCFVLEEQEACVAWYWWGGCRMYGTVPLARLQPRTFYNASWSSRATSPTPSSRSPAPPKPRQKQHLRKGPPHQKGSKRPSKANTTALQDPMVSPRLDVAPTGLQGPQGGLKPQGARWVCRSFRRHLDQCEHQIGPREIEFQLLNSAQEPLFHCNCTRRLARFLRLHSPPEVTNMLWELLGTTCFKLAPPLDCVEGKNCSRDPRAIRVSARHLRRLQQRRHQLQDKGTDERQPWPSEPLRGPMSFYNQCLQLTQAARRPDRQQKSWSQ
# Mot1-301 SUMO – blocks SUMOylation pathway, rescuing yeast Mot1-301 growth | S. cerevisiae Mot1-301 growth rescue, ATP luminescence, 38.5C; percent above DMSO median, 100 means doubled | growth rescue, % at 18.8 µM | 320,000 tested, 1% active | AID 2716;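 active = every valid replicate shows activation above 250% relative to neutral control wells; inactive = the rest, any valid replicate at or below 250%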;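 also: OY570 slx delta 5 strain wells were the positive control but not used for scaling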
# An asterisk follows results filed as active; x = no result shown. An excerpt weighted towards active compounds, which were near 2.2% of everything screened.
SMILES,SKN-1 block,Efflux pump inh,HGIII-sPLA2 inh,Mot1-301 SUMO
O=C(NCc1cccc(Cl)c1)C1CCN(S(=O)(=O)c2ccc(F)cc2)CC1,1,0,-2,0
COc1nc(-c2ccccc2)ccc1-c1noc(-c2ccco2)n1,63*,0,-8,97
Cc1ccc(O)c(NC(=S)NC(=O)CC(C)C)c1,-1,0,8,-12
COc1ccccc1-c1c(C(F)(F)F)oc2cc(OC(=O)c3cccc([N+](=O)[O-])c3C)ccc2c1=O,36*,0,-11,13
c1ccc2c(c1)NC(c1ccncc1)n1c-2nc2ccccc21 (centres undefined),34*,0,1,-7
O=c1c2cc(Br)ccc2[nH]c(=S)n1Cc1cccnc1,-10,0,7,398
CCCCOc1ccc(C(=O)n2ccc3ccc(-c4ccc5ccn(Cc6cccc(C(=O)OC)c6)c5c4)cc32)cc1,x,x,2,x
CCN(CC(=O)NCc1ccc(F)cc1)Cc1nc2cc(Cl)ccc2c(=O)[nH]1,65*,0,6,235
COC(=O)C1=C(C)NC(=O)/C1=C\N(C)C,39*,0,8,31
COc1ccccc1C(=O)Nc1ccc2c(c1)nc(CCNC(=O)c1ccccc1)n2C,42*,0,-3,-3
COc1ccc(-n2nc(C)c3sc(C)nc3c2=O)cc1,13,0,0,309
COC(=O)[C@H]1[C@H]2C[C@@H]3c4[nH]c5cc(OC)ccc5c4CCN3C[C@H]2C[C@@H](OC(=O)c2cc(OC)c(OC)c(OC)c2)[C@@H]1OC,6,0,-35,351*
CCn1cc(C(=O)N2CCCC2)c(=O)c2cc(S(=O)(=O)N3CC(C)CC(C)C3)ccc21 (centres undefined),2,0,1,303*
Cc1ccc(C)c(NC(=O)c2sc(Cl)nc2-c2ccccc2)c1,48*,0,-1,10
O=c1oc2ccccc2c2oc3cc(O)c(O)cc3c12,-7,0,22*,61
O=C(Nc1ccccc1N1CCCCC1)c1cc(S(=O)(=O)N2CCOCC2)ccc1Cl,7,0,-2,-1
N#Cc1ccccc1OCC(O)CS(=O)(=O)c1ccccc1 (centres undefined),53*,0,-3,47
O=C(NC1CCCC1)[C@@H]1CCCN1C(=O)[C@H](Cc1cccnc1)NC(=O)N1CCOCC1,x,x,1,x
O=C(CCS(=O)(=O)Cc1ccccc1)Nc1ncc([N+](=O)[O-])s1,6,0,3,16
O=C(/C=C/Nc1ccc(F)cc1F)c1ccco1,45*,0,0,13
O=C(/C=C/Nc1ccc(Br)cc1F)c1ccco1,76*,1,-3,-16
O=C(Nc1cc(-c2ccccc2)[nH]n1)c1ccccc1,37*,0,7,10
Cc1cc(NCCCN2CCOCC2)n2ncc(-c3ccccc3)c2n1,9,0,-3,159
COc1ccc(N2CCN(C(=O)c3cc4c(-c5cccc(OC)c5)nn(C)c4s3)CC2)cc1,35*,0,-1,6
CCC(C)c1ccc(O)c(NC(=O)c2cccnc2)c1 (centres undefined),3,0,-7,390*
SMILES,SKN-1 block,Efflux pump inh,HGIII-sPLA2 inh,Mot1-301 SUMO
COCc1cccc(-c2csc(C(C)(O)c3ccccc3)n2)c1 (centres undefined),2,x,-3,x
COc1ccc(-n2nc(C(=O)NCC(=O)Nc3cccc(Cl)c3)c3ccccc3c2=O)cc1OC,26,0,10,3
COc1cc(OC)c2c(c1O)OC(c1ccccc1)CC2=O (centres undefined),7,1,-4,696*
COc1cc(/C=N/N(CCO)C2=NS(=O)(=O)c3ccccc32)cc(OC)c1OC,35*,0,-7,1
COc1ccccc1-c1cccc2c3c([nH]c12)[C@@H]1C[C@H]2[C@@H](C(=O)N1CC3)[C@H](C)ON2C,x,x,-14,x
Cc1c(NC(=O)c2ccc(N(Cc3ccccc3)S(C)(=O)=O)cc2)c(=O)n(-c2ccccc2)n1C,9,0,3,2
CN1/C(=C/C=C/c2n(C)c3cc([N+](=O)[O-])c([N+](=O)[O-])cc3[n+]2C)C(C)(C)c2ccccc21,57*,x,48*,x
Cc1cccc(NC(=O)c2cccc(S(=O)(=O)N3CCc4ccccc4C3)c2)n1,6,0,5,6
CC(C)c1cc(-c2cc(C(=O)NCc3ccccc3)on2)nc(NCC2CC2)n1,-5,0,-1,-25
CCN(C(=O)c1ccco1)c1nc(-c2ccc(OC)cc2)cs1,46*,0,7,-15
O=C(NCc1ccc2c(c1)OCO2)C(=O)NCC1OCCCN1S(=O)(=O)c1cc(F)ccc1F (centres undefined),-18,0,2,6
Cc1cc(N2CCN(C(=O)OC(C)(C)C)C[C@@H]2C)ccc1N1CCS(=O)(=O)CC1,x,x,2,x
Cc1c(NC(=O)CSc2ccc3c(c2)OCCO3)c(=O)n(-c2ccccc2)n1C,44*,0,5,8
Cc1ccc(NC(=O)[C@H]2CC(=O)O[C@@H]2c2ccccc2)c(C)c1,x,x,7,x
N#C[C@H]1C(O)C(O)c2ccccc2N1C(=O)c1ccccc1 (some centres undefined),-1,0,2,716*
c1ccc(-c2ccc(-c3ccncn3)cc2)cc1,56*,0,-2,14
COc1cc(C2NC(=S)NC(O)(C(F)(F)F)C2C(=O)c2cccs2)cc(OC)c1O (centres undefined),7,0,14,-8
CC1=C(C(=O)N(C)C)CC(CC(=O)NC2CCCC2)C(=O)N1CCCN1CCCC1=O (centres undefined),-5,x,15,x
CC(NS(=O)(=O)c1ccc(OCC(=O)N2CCOCC2)c(Cl)c1)c1ccccc1 (centres undefined),38*,0,-6,3
CCc1nn(-c2ccccc2)c(N)c1C#N,-8,0,7,290*
O=C(NCCCl)c1ccc(OCc2ccccc2)cc1Cl,-2,0,22*,x
Cc1ccc(NC(=O)NCCCN2CCOCC2)cc1,1,0,11,1
CN(Cc1ccccc1)Cc1ccccc1C(O)c1ccccc1 (centres undefined),-1,x,-6,x
CC1(Cc2ccc(OC(F)(F)F)cc2)C(=O)Nc2ccc(OC(F)(F)F)cc21 (centres undefined),38*,x,12,x
O=C(Nc1nc(-c2cc(F)ccc2F)cs1)c1ccccn1,38*,0,-4,16
SMILES,SKN-1 block,Efflux pump inh,HGIII-sPLA2 inh,Mot1-301 SUMO
CCn1ccnc1CNC(=O)c1ccc2oc(CCCc3ccccc3)nc2c1,-6,0,-4,10
O=C(c1cccs1)n1ccc2ccc(-c3ccc4ccn(C(=O)c5cccs5)c4c3)cc21,x,x,0,x
c1ccc(C(c2nnnn2C2CCCC2)N2CCCCCC2)nc1 (centres undefined),-7,0,6,0
NC(=NC(=O)c1ccc(OCC(F)(F)F)nc1)c1ccccc1,38*,0,0,-2
CCOC(=O)C1(Cc2cccc(OC)c2)CCCN(C(=O)c2cc(C)on2)C1 (centres undefined),12,0,-4,-28
O=C(c1cccc(Cl)c1)N(Cc1cccs1)C1CCS(=O)(=O)C1 (centres undefined),36*,0,2,598
Cc1cc(CC(C)C)n(-c2nc3ccccc3c(=O)n2OCc2ccccc2)n1,37*,0,2,6
CN(C)CCCNc1cc(C(C)(C)C)nc2c(-c3ccccc3)cnn12,20,0,-6,267*
c1ccc2[nH]c(Cn3nnc4ccccc43)nc2c1,27,0,-4,-11
